Screen size: about 100,000 compounds; about 770 (0.77%) were called active. Rule as the data show it: active = inhibition above about 50%; inactive = the rest. For the sample, actives were picked, then their nearest neighbours and some compounds at random.
These compounds were tested against Gag-Pol polyprotein (Human immunodeficiency virus type 1 group M subtype B (isolate HXB2)) (UniProt P04585) (assay: RNase H inhibition, HIV 1 Gag Pol polyprotein, FRET biochemical assay, screening (AID 372)). Conditions: HIV-1 RT RNase H, FRET RNA/DNA substrate fluorescence; at 10 µM; stronger effect = higher value.

| SMILES | inhibition |
| --- | --- |
| S=C(NCCc1ccccc1)Nc1ccc(Cl)cc1Cl | 46% (inactive) |
| CCOC(=O)COc1ccc(/C=C2\C(=O)NC(=S)N(c3ccc(OCC)cc3)C2=O)cc1OC | 9% (inactive) |
| Cn1c(=O)c2c(nc(Sc3nc4ccccc4o3)n2C)n(C)c1=O | 0% (inactive) |
| COc1ccc(Cc2noc(-c3ccccc3Cl)n2)cc1OC | 23% (inactive) |
| Fc1ccc(CN2CCc3c([nH]c4ccccc34)C2)cc1 | 0% (inactive) |
| Clc1ccc(OCCOCCOc2cccc3cccnc23)c2ccccc12 | 45% (inactive) |
| Cc1cc(/C=N/NC(N)=O)c(C)n1-c1cccc(Cl)c1 | 24% (inactive) |
| Cc1cc(NS(=O)(=O)c2ccc(NC(=S)NC(=O)c3ccc(Br)cc3)cc2)no1 | 1% (inactive) |
| CCCC1(CCC)NC(=S)N(c2nc3ccccc3s2)N1 | 7% (inactive) |
| CCc1ccc(C=NC23CN4CN(CN(C4)C2)C3)s1 | 5% (inactive) |
| CCOC(=O)c1cnn2c(C(F)(F)F)c3c(nc12)-c1ccccc1CC3 | 7% (inactive) |
| O=c1[nH]c(=S)n(-c2ccc(Br)cc2)c(O)c1/C=C1\C=Nc2ccccc21 | 20% (inactive) |
| Cc1c(C(=O)Oc2ccc3c(c2)C(C)CC(C)(C)N3)cccc1[N+](=O)[O-] (stereo not given) | 21% (inactive) |
| O=C(Nc1ccc(NC(=O)c2cccc3ccccc23)cc1)c1ccccc1 | 6% (inactive) |
| CCOC(=O)c1c(NC(=O)COc2ccc(Cl)cc2C)sc(C(N)=O)c1C | 12% (inactive) |
| Cc1cc(/C=N/NC(N)=S)c(C)n1-c1cccc(Cl)c1 | 54% (active) |
| C=CCN1C(=O)/C(=C/c2cc([N+](=O)[O-])ccc2OC)SC1=S | 3% (inactive) |
| Cc1ccc2nc(-c3ccc(Cl)c(NC(=S)NC(=O)c4ccccc4C)c3)oc2c1 | 42% (inactive) |
| CCC(CC)C(=O)Nc1ccc(Cl)cc1Cl | 13% (inactive) |
| O=C1C=CC(=NS(=O)(=O)c2ccc(F)cc2)C=C1 | 43% (inactive) |
| COc1cccc(C(=O)NC(=S)Nc2ccc(-c3nc4cc(C)ccc4o3)c(O)c2)c1 | 53% (active) |
| COc1ccccc1CNc1cccc(F)c1 | 0% (inactive) |
| Cc1c(N2C(=O)S/C(=C\c3ccccc3)C2=O)c(=O)n(-c2ccccc2)n1C | 0% (inactive) |
| COc1cccc(/C=C2\N=C(c3cccs3)OC2=O)c1OC | 8% (inactive) |
| CC1CC(Nc2ccccc2)c2ccccc2N1 (stereo not given) | 0% (inactive) |
| Cc1ccc(/C=C2\SC(=S)N(CCCC(=O)Nc3ccc(C)cc3)C2=O)cc1 | 10% (inactive) |
| O=C(N/N=C/c1ccc([N+](=O)[O-])cc1)c1cc(-c2ccc3ccccc3c2)n[nH]1 | 50% (active) |

| SMILES | inhibition |
| --- | --- |
| CCOC(=O)C1=C(C)N=c2s/c(=C\c3ccc(OC)c(Br)c3)c(=O)n2C1c1ccccc1Cl (stereo not given) | 29% (inactive) |
| COc1cc(/C=C2/SC(=S)NC2=O)cc(Cl)c1OCC(C)COc1ccccc1 (stereo not given) | 50% (active) |
| Cc1no[n+]([O-])c1COc1ccc(/C=C2\NC(=S)NC2=O)cc1 | 4% (inactive) |
| O=C(Oc1ccc([N+](=O)[O-])cc1)c1ccc(Cl)c(S(=O)(=O)N2CCOCC2)c1 | 0% (inactive) |
| CCOC(=O)c1sc(NC(=O)c2cc(Cl)ccc2OC)c(C(N)=O)c1C | 2% (inactive) |
| NN1CCN(Cc2cccc3ccccc23)CC1 | 7% (inactive) |
| Cc1cc(OCC(=O)OC(C)C)c2c(-c3ccccc3)cc(=O)oc2c1 | 20% (inactive) |
| CCOc1ccc(C(=O)NCc2cccnc2)cc1Br | 0% (inactive) |
| Cc1cc(C(=O)Nc2cc(-c3nc4ccccc4s3)ccc2Cl)ccc1[N+](=O)[O-] | 52% (active) |
| CCOc1ccc(NC(=O)CN(c2ccc(C)c(Cl)c2)S(C)(=O)=O)cc1 | 3% (inactive) |
| O=[N+]([O-])c1ccc(N2CCN(S(=O)(=O)c3ccc4ccccc4c3)CC2)cc1N1CCCC1 | 5% (inactive) |
| C=CCN(CC=C)CCCCOc1cccc(C)c1 | 5% (inactive) |
| Cc1ccc(C)n1-c1ccc(Cl)c(C(=O)O)c1 | 53% (active) |
| NC1=NC(=O)/C(=C/c2cc(Br)ccc2OCc2ccccc2)S1 | 9% (inactive) |
| O=C(Nc1ccc(Cl)c(-c2nc3ccccc3o2)c1)c1ccc(Br)cc1 | 55% (active) |
| CCCCOC(C)n1cc(Cl)c(=O)[nH]c1=O (stereo not given) | 3% (inactive) |
| N#C/C(=C/c1ccc(Sc2ccccc2)o1)c1nc2ccccc2[nH]1 | 15% (inactive) |
| OC1CC(c2ccccc2)NC2(CCCCC2)C1 (stereo not given) | 2% (inactive) |
| COC(=O)c1cccc(NC(=O)COc2ccc(Br)c(C)c2)c1 | 3% (inactive) |
| CCOc1ccccc1N1COc2ccc3ccccc3c2C1 | 14% (inactive) |
| Cc1cc(C)cc(OC(=O)Cn2c(=O)sc3cccc(Cl)c32)c1 | 11% (inactive) |
| Cc1cc(Cl)ccc1NC(=O)CN(c1cccc(Br)c1)S(C)(=O)=O | 12% (inactive) |
| COc1ccc(CCNC(=O)COc2ccc(Cl)cc2Br)cc1OC | 54% (active) |
| Cc1ccc([N+](=O)[O-])cc1/C=C1/C=C(c2ccccc2)OC1=O | 57% (active) |
| O=C(N/N=C\c1ccc(OC(=O)c2ccc(Br)cc2)cc1)c1ccc(Br)cc1 | 14% (inactive) |
| COc1ccc(S(=O)(=O)N(Cc2ccccc2)c2ccccc2C(=O)NC(C)c2ccccc2)cc1 (stereo not given) | 26% (inactive) |
| Cc1ccc2c(c1)-c1c(ssc1=S)C(C)(C)N2C(=O)c1ccco1 | 48% (inactive) |

| SMILES | inhibition |
| --- | --- |
| O=C1/C(=C\c2ccc(O)c(O)c2)SC(=S)N1c1cccc(C(F)(F)F)c1 | 48% (inactive) |
| Cc1ccccc1/C=C(/C#N)c1ccc([N+](=O)[O-])cc1 | 42% (inactive) |
| Cc1ccc(C(=O)Nc2ccc3oc(-c4ccccc4Cl)nc3c2)cc1[N+](=O)[O-] | 55% (active) |
| COc1ccc(C(=O)NC(=S)Nc2ccc3oc(-c4ccc(OC)c(Cl)c4)nc3c2)cc1 | 20% (inactive) |
| COc1cccc(OCCCCOc2ncnc3ccccc23)c1 | 10% (inactive) |
| COc1cc(/C=C(\C#N)C(=O)Nc2ccc(F)cc2)c([N+](=O)[O-])cc1OC | 3% (inactive) |
| C=CCNC(=O)Nc1ccc2nc3c4ccccc4c4ccccc4c3nc2c1 | 51% (active) |
| COc1ccc(CCNC(=O)COc2ccccc2OC)cc1OC | 1% (inactive) |
| O=C1NC(=O)N(c2cccc(Br)c2)C(=O)/C1=C/c1cc(Cl)c(O)c(Cl)c1 | 10% (inactive) |
| COc1cc(OC)c(/C=C2\C(=O)NC(=S)N(c3cccc(Cl)c3)C2=O)cc1Br | 9% (inactive) |
| Cc1ccc2nc(-c3sc(=S)n(-c4ccccc4)c3N)[nH]c2c1 | 21% (inactive) |
| COC(=O)c1ccc(CSc2nnc(CCCN3C(=O)c4cccc5cccc(c45)C3=O)n2-c2ccccc2)cc1 | 15% (inactive) |
| Cc1nn(CC(=O)Nc2sc3c(c2C#N)CCCC3)c(C)c1[N+](=O)[O-] | 8% (inactive) |
| Cc1ccc2nc(-c3ccc(NC(=O)/C=C/c4cccc([N+](=O)[O-])c4)cc3)oc2c1 | 54% (active) |
| O=C1C(Cl)=C(Nc2cccc(Cl)c2)C(=O)N1c1cc(Cl)ccc1Cl | 0% (inactive) |
| Cc1cccc(NC(=O)c2cccnc2)c1 | 13% (inactive) |
| Cc1cc2nc(-c3ccc(Cl)c(NC(=O)c4cc([N+](=O)[O-])ccc4Cl)c3)oc2cc1C | 8% (inactive) |
| COC(=O)Cn1cc(/C=C2\C(=O)NC(=S)N(c3cccc(Cl)c3)C2=O)c2ccccc21 | 4% (inactive) |
| Cc1cccc(-n2c(C)cc(/C=C3/SC(=S)NC3=O)c2C)c1 | 56% (active) |
| Cc1cc(OCC(N)=O)ccc1Cl | 0% (inactive) |
| Cn1c(SC/C=C/c2ccccc2)nc2sc3c(c2c1=O)CCC3 | 2% (inactive) |
| COc1ccc(/C(C)=N/OCC(=O)N2CCN(C(c3ccccc3)c3ccccc3)CC2)cc1OC | 51% (active) |
| CCSCCOC(=O)C1=C(C)NC2=C(C(=O)CC(c3cccs3)C2)C1c1ccc(C)s1 (stereo not given) | 11% (inactive) |
| O=S(=O)(Nc1nc2ccccc2s1)c1cccc2cccnc12 | 8% (inactive) |
| NC(=O)N/N=C/c1ccccc1OS(=O)(=O)c1ccc([N+](=O)[O-])cc1 | 11% (inactive) |
| CCCOc1ccc(C(=O)Nc2ccc3oc(-c4c(F)c(F)c(F)c(F)c4F)nc3c2)cc1 | 14% (inactive) |
| COC(=O)c1ccc(C2N(O)C3CCCCC3N2O)cc1 (stereo not given) | 15% (inactive) |

| SMILES | inhibition |
| --- | --- |
| CC(C)(C)NC(=O)C(=O)N/N=C/c1cccc2ccccc12 | 10% (inactive) |
| Clc1ccccc1OCCCn1ccnc1 | 0% (inactive) |
| CCNC(=O)c1c(O)c2ccccc2n(C)c1=O | 1% (inactive) |
| O=C(NNC(=O)c1cccc(O)c1)c1ccc(Br)cc1 | 10% (inactive) |
| Cc1nc2sccn2c1-c1csc(Nc2ccc(O)cc2)n1 | 12% (inactive) |
| CN1c2ccccc2-c2ccccc2C12C=Cc1cc(Br)ccc1O2 (stereo not given) | 6% (inactive) |
| COc1ccc(OC)c(S(=O)(=O)n2nnc3ccccc32)c1 | 3% (inactive) |
| Cc1c(Cc2ccccc2)c(=O)oc2c(C)c(OS(C)(=O)=O)ccc12 | 0% (inactive) |
| COc1ccc(C(=O)Nc2ccc3oc(-c4ccccc4)nc3c2)cc1Cl | 4% (inactive) |
| COc1cccc(N2C(=O)/C(=C/c3ccc(O)c(OC)c3)SC2=S)c1 | 22% (inactive) |
| CCOc1ccc(C(=O)NC(=S)Nc2ccc3oc(-c4ccc(C)cc4)nc3c2)cc1Cl | 10% (inactive) |
| Brc1ccc(Nc2nc3ccccc3nc2Nc2ccc(Br)cc2)cc1 | 55% (active) |
| Cc1cc(C)cc(OCC(=O)Nc2cccc(-c3nc4ccccc4s3)c2)c1 | 53% (active) |
| O=C(CSc1nc2ccccc2s1)NNC(=S)NC1CCCCC1 | 56% (active) |
| COc1cc(Cc2ccc(N/C=C/C(=O)c3ccc(Br)cc3)c(OC)c2)ccc1N/C=C/C(=O)c1ccc(Br)cc1 | 25% (inactive) |
| Cc1ccc(S(=O)(=O)c2nc(Nc3ccccc3C)sc2Cl)cc1 | 59% (active) |
| COc1cc([N+](=O)[O-])cc(/C=C2\C(=O)NC(=O)N(c3ccc(Cl)cc3)C2=O)c1O | 7% (inactive) |
| O=C1NC(=O)/C(=C\c2ccc(-c3ccc(C(=O)O)cc3)o2)S1 | 6% (inactive) |
| Cc1cc(C)cc(NCc2ccc3c(c2)OCO3)c1 | 9% (inactive) |
| O=[N+]([O-])c1ccc(N/N=C/c2ccc(O)c(O)c2)cc1 | 57% (active) |
| COc1ccc(OCC(=O)Nc2ccc3oc(-c4ccncc4)nc3c2)cc1 | 14% (inactive) |
| COc1ccc(-c2nnc(N)s2)cc1 | 7% (inactive) |
| Cc1cccc(N2CCN(C(=O)c3c(-c4ccccc4Cl)noc3C)CC2)c1C | 9% (inactive) |
| CCOc1ccc2ccc(OCC)c(/C=C3/C(=O)NC(=O)N(Cc4ccco4)C3=O)c2c1 | 26% (inactive) |
